# In PubChem BioAssay AID1259421 (Broad Institute, 2018):
# Where “and” joins values, the source holds several entries; their conditions need not be identical. Equal entries are not always repeated. The campaign covered roughly 6,400 compounds. About 610 (9.5%) were called active. What follows is part of a selection rich in actives, with near analogues and random picks from the rest. Values without a mark were called inactive. Rule as the data show it: active = activity change below about -70%; inconclusive = no clear call, values can overlap the other calls; inactive = above that.
# Assay: Toxoplasma gondii ME49Luc growth in HeLa cells, luciferase, no IFN-y, primary screen (AID 1259421)
# Settings: T. gondii ME49Luc in HeLa, 72 h, stronger effect = lower value, concentration not given here
row,SMILES,"activity change, negative = inhibition"
1,CCCCC(=O)N(Cc1ccc(-c2ccccc2-c2nn[nH]n2)cc1)[C@H](C(=O)O)C(C)C,-0.624% and 4.63%
2,NC(=O)c1ccc(-c2nc(-c3ccc4c(c3)OCCO4)c(-c3ccccn3)[nH]2)cc1,25.7% and -23.2%
3,O=c1[nH]cnc2nc[nH]c12,7.14%
4,Oc1ccc([C@H]2Oc3cc(O)cc(O)c3C[C@H]2O)cc1,0.946%
5,C[C@@H](Oc1ccc2[nH]nc(/C=C/c3cnn(CCO)c3)c2c1)c1c(Cl)cncc1Cl,-81.2% (active)
6,N#C/C(=C/c1ccc(O)c(O)c1)C(=O)NCc1ccccc1,27.2%
7,COc1nc(N)nc2c1ncn2[C@@H]1O[C@H](CO)[C@@H](O)[C@@H]1O,-2.56% and 14.5%
8,O=C(O)c1ccc2cc(-c3ccc(O)c(C45CC6CC(CC(C6)C4)C5)c3)ccc2c1,-56%
9,Cc1ccc(-c2nn(C(C)(C)C)c3ncnc(N)c23)cc1,-88.2% (active) and -83% (active)
10,CC(C)C(N)=O,7.84%
11,COc1ccccc1S(=O)(=O)Nc1ccc2c(c1)CN(C)C(=O)N2,28.4%
12,COc1c/c(=C2\C=c3ccccc3=N2)[nH]/c1=C\c1[nH]c(C)cc1C,-83.5% (active)
13,CC(C)=CCCC(C)(OC1OC(COC2OC(CO)C(O)C2O)C(O)C(O)C1O)C1CCC2(C)C1C(O)CC1C3(C)CCC(OC4OC(CO)C(O)C(O)C4OC4OC(CO)C(O)C(O)C4O)C(C)(C)C3CCC12C (stereo not given),4.49%
14,COc1ncnc(N)c1OC,8.31%
15,FC(F)(F)c1ccccc1-n1ccnc1,-1.27%
16,O=C(O)[C@H]1CN(C/C=C/P(=O)(O)O)CCN1,-6.53%
17,O=c1cc[nH]c2cc(Cl)ccc12,10.2%
18,CCCCCN(CCCOC)C(=O)[C@@H](CCC(=O)O)NC(=O)c1ccc(Cl)c(Cl)c1,5.05%
19,COc1cc(OC)c2c(OC)c(-c3ccc4c(c3)OCO4)c(=O)oc2c1,-77.7% (active)
20,CC(=O)O[C@H]1C[C@@]2(C)[C@@H](C[C@@H](O)[C@H]3[C@@]4(C)CC[C@@H](O)[C@@H](C)C4CC[C@@]32C)/C1=C(/CCC=C(C)C)C(=O)O (stereo not given in full),-17.8%
